Test results reported in PubChem BioAssay (NCI).
Compounds without any hit were thinned out: in the full panel of roughly 83,000, 20% have a hit.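 Note: values are percent growth. 100 is the growth of untreated cells, values between 100 and 0 indicate rising inhibition; between -100 and 0 indicates cell death.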 Values without a mark were called inactive. Activity calls are given as the source filed them. Rule for the calls: active = growth percent below 10; inactive = the rest.

Assays:
Assay in all cases: NCI-60 one-dose screen, 48 h (100 = growth as untreated, 0 = no growth, -100 = all killed)
Conditions in all cases: 10 µM unless noted
[1] = tested on: NCI-H23 lung
[2] = tested on: NCI-H226 lung
[3] = tested on: NCI-H322M lung
[4] = tested on: HOP-62 NSCLC
[5] = tested on: NCI-H460 lung
[6] = tested on: HOP-92 NSCLC
[7] = tested on: NCI-H522 lung
[8] = tested on: A549/ATCC NSCLC
[9] = tested on: 786-0 renal
[10] = tested on: DU-145 prostate
[11] = tested on: K-562 leukemia
[12] = tested on: MALME-3M melanoma
[13] = tested on: MDA-MB-231 breast
[14] = tested on: RXF 393 renal
[15] = tested on: SF-268 CNS
[16] = tested on: SF-295 CNS
[17] = tested on: SF-539 CNS
[18] = tested on: UACC-257 melanoma
[19] = tested on: M14 melanoma

Row | SMILES | growth [1] | growth [2] | growth [3] | growth [4] | growth [5] | growth [6] | growth [7] | growth [8] | growth [9] | growth [10] | growth [11] | growth [12] | growth [13] | growth [14] | growth [15] | growth [16] | growth [17] | growth [18] | growth [19]
1 | CCOc1ccc(-c2nc3ccc(-c4nc5ccc(N6CCN(C)CC6)cc5[nH]4)cc3[nH]2)cc1OCC | -7.66% (active) | -8.92% (active) | 42.1% | 16.7% | 17.2% | 48.8% | -18.2% (active) | 79.2% | 22.3% | 11.1% | 12.8% | -34.7% (active) | 19.4% | -37.8% (active) | 19.3% | 27.2% | -42.7% (active) | 6.87% (active) | 10%
2 | O=C1C2=C(CCN(Cc3ccccc3)C2)N2CCN=C2N1Cc1ccc(F)cc1F | 32.2% | 29% | 45.4% | 33.6% | 15.5% | 41.9% | 24.2% | 26.7% | 55.2% | 32.6% | 33.1% | 41.5% | 20.4% | 55% | 40.2% | 5.35% (active) | 40.1% | 13.6% | 35.9%
3 | CN(C)c1ccc(/C=C2\C=C(c3ccccc3)N(CCc3ccccc3)C2=O)cc1 | 64.2% | 52.8% | 71.9% | -14% (active) | 23.6% | 51.2% | 50.6% | 34.8% | 48.9% | 60.4% | 90.6% | 57.7% | 84.6% | 81.4% | 43.8% | 53.9% | 61.6% | 76.8% | 51.7%
4 | OC(CBr)c1ccnc2ccccc12 (configuration not stated) | 96.8% | 92.3% | 102% | 99.1% | 105% | 89.3% | 71.8% | 96.3% | 99.1% | 109% | 92% | 96.3% | 103% | 107% | 100% | 96.6% | 102% | 99.6% | 98%
5 | CN(C)CN1CCN(c2ccc3nc(-c4ccc5nc(-c6ccc(C(F)(F)F)cc6)[nH]c5c4)[nH]c3c2)CC1 | 55.6% | 64.2% | 87.1% | 57.6% | 10.6% | 75.8% | 42.1% | 83.8% | 78.5% | 45% | 11.6% | -4.2% (active) | 63.1% | 50.3% | 67.8% | 60.7% | 65.8% | 40.7% | 32.2%
6 | CCN(CC)S(=O)(=O)c1ccc(O)c(NC(=O)c2[nH]c(C)c(C(C)=O)c2CCc2ccc(Cl)cc2)c1 | 19.6% | 62.5% | 54.7% | 48.9% | 50.2% | 38.2% | 11.9% | 37.2% | 73.4% | 68.4% | 29.8% | 53% | 50.6% | 91.2% | 55.4% | 59.3% | 64.5% | 38.3% | 56.8%
7 | Nc1ccn(C2OC(F)(CO)C(O)C2F)c(=O)n1 (configuration not stated) | 10.3% | 89.4% | 71.1% | 17.3% | 12.7% | 53.3% | 32.8% | 21.8% | 10.9% | 24.6% | 69% | 57.4% | 93.4% | 82.4% | 47.1% | 55.2% | 46.9% | 62.6% | 1.59% (active)
8 | C=C(CNCCc1ccc(O)cc1)[C@@H]1CC[C@]2(COC3CCCCO3)CC[C@]3(C)[C@H](CC[C@@H]4[C@@]5(C)CCC(N)C(C)(C)[C@@H]5CC[C@]43C)[C@@H]12 (some centres not stated) | -89.1% (active) | -59.1% (active) | -95.1% (active) | -91.4% (active) | -84.2% (active) | -73.9% (active) | -84.3% (active) | -86.2% (active) | -79.4% (active) | -88.9% (active) | -73% (active) | -83.9% (active) | -92.2% (active) | -83.9% (active) | -71.6% (active) | -88% (active) | -94.9% (active) | -80.7% (active) | -88.6% (active)
